{"source": "paper PMC12431657", "about": "“Discovery and mechanistic insights of dibenzoylmethane as a broad spectrum inhibitor of coronavirus” (PLOS Pathogens, 2025)", "system": "HCoV-229E", "set-up": "species or system Huh-7; HTS, protection from HCoV-229E induced cell death, luminescent cell viability (CellCounting-Lite 2.0), inhibition rate", "note": "Read-outs that look alike come from different tables or passages of the source. Among all 3,300 compounds or so, about 95 (3%) showed an effect of 50% or more. The sample holds strong results, similar compounds and a random draw of the others, so the mix is not that of the screen.", "data": [{"smiles": "C[C@]12CC[C@@H](O)C[C@H]1CC[C@@H]1[C@@H]2CC[C@]2(C)C(=O)CC[C@@H]12", "note": "[Etiocholanolone]", "values": [{"measurement": "229E Inhibition rate", "setting": "24 h, 10 µM; inhibitor", "value": 13.1, "unit": "%"}]}, {"smiles": "C[C@]12CC[C@H](O)C[C@@H]1CC[C@@H]1[C@@H]2CC[C@]2(C)C(=O)CC[C@@H]12", "note": "[Epiandrosterone]", "values": [{"measurement": "229E Inhibition rate", "setting": "24 h, 10 µM; inhibitor", "value": 29.3, "unit": "%"}]}, {"smiles": "C[C@]12CC[C@@H](O)C[C@@H]1CC[C@@H]1[C@@H]2CC[C@]2(C)C(=O)CC[C@@H]12", "note": "[Androsterone]", "values": [{"measurement": "229E Inhibition rate", "setting": "24 h, 10 µM; inhibitor", "value": 52.3, "unit": "%"}]}, {"smiles": "COc1cc2cc(c1Cl)N(C)C(=O)C[C@H](OC(=O)C(C)C)[C@]1(C)O[C@@H]1[C@H](C)[C@@H]1C[C@@](O)(NC(=O)O1)[C@H](OC)/C=C/C=C(\\C)C2", "note": "[Ansamitocin P-3]", "values": [{"measurement": "229E Inhibition rate", "setting": "24 h, 10 µM; inhibitor", "value": 22.8, "unit": "%"}]}, {"smiles": "CN(C)NC(=O)CCC(=O)O", "note": "[Daminozide]", "values": [{"measurement": "229E Inhibition rate", "setting": "24 h, 10 µM; inhibitor", "value": 12.3, "unit": "%"}]}, {"smiles": "NC(=O)Cc1ccccc1", "note": "[2-Phenylacetamide]", "values": [{"measurement": "229E Inhibition rate", "setting": "24 h, 10 µM; inhibitor", "value": 20.1, "unit": "%"}]}, {"smiles": "NC(=O)NCCCC[C@H](N)C(=O)O", "note": "[L-Homocitrulline]", "values": [{"measurement": "229E Inhibition rate", "setting": "24 h, 10 µM; inhibitor", "value": 20.7}]}, {"smiles": "CC(C)(C)[C@]1(O)C[C@@H]2OC(=O)C[C@@]23C(=O)O[C@@H]2OC(=O)[C@H](O)[C@]213", "note": "[Bilobalide]", "values": [{"measurement": "229E Inhibition rate", "setting": "24 h, 10 µM; inhibitor", "value": 54.8, "unit": "%"}]}, {"smiles": "C/C=C/C#CC#C/C=C/c1ccco1", "note": "[Atractylodin]", "values": [{"measurement": "229E Inhibition rate", "setting": "24 h, 10 µM; inhibitor", "value": 10.3, "unit": "%"}]}, {"smiles": "C[C@@H]1CC[C@@]2(OC1)O[C@H]1[C@@H](O)[C@H]3[C@@H]4CC[C@H]5C[C@@H](O[C@@H]6O[C@H](CO)[C@H](O[C@@H]7O[C@H](CO)[C@@H](O)[C@H](O[C@@H]8OC[C@@H](O)[C@H](O)[C@H]8O)[C@H]7O[C@@H]7O[C@H](CO)[C@H](O)[C@H](O[C@@H]8O[C@H](CO)[C@@H](O)[C@H](O)[C@H]8O)[C@H]7O)[C@H](O)[C@H]6O)[C@H](O)C[C@]5(C)[C@H]4CC[C@]3(C)[C@H]1[C@@H]2C", "note": "[Digitonin]", "values": [{"measurement": "229E Inhibition rate", "setting": "24 h post infection, 1 h compound pre-incubation; 10 µM; inhibitor", "value": 13.7, "unit": "%"}]}, {"smiles": "CCN1C[C@]2(C)CC[C@H](OC)[C@@]34C1[C@]1(OCO[C@@]15C[C@H](OC)[C@H]1C[C@]3(O)[C@@H]5[C@H]1OC)[C@@H](OC(C)=O)[C@H]24", "note": "[Deltaline]", "values": [{"measurement": "229E Inhibition rate", "setting": "24 h, 10 µM; inhibitor", "value": 2.6, "unit": "%"}]}, {"smiles": "CN1Cc2c(ccc3c2OCO3)[C@@H]2[C@H]1c1cc3c(cc1C[C@@H]2O)OCO3", "note": "[Chelidonine]", "values": [{"measurement": "229E Inhibition rate", "setting": "24 h, 10 µM; inhibitor", "value": 12.4, "unit": "%"}]}, {"smiles": "CO[C@H]1C[C@H](O[C@H]2CC[C@]3(C)[C@H]4CC[C@]5(C)[C@@H](C6=CC(=O)OC6)CC[C@]5(O)[C@@H]4CC[C@]3(O)C2)O[C@H](C)[C@H]1O[C@@H]1O[C@H](CO)[C@@H](O)[C@H](O)[C@H]1O", "note": "[Periplocin]", "values": [{"measurement": "229E Inhibition rate", "setting": "24 h, 10 µM; inhibitor", "value": 25}]}, {"smiles": "C[C@H]1O[C@@H](O[C@H]2CC[C@@]3(C)[C@H](CC[C@@H]4[C@@H]3C[C@@H](O)[C@]3(C)[C@@H](C5=CC(=O)OC5)CC[C@]43O)C2)C[C@H](O)[C@@H]1O[C@H]1C[C@H](O)[C@H](O[C@H]2C[C@H](O)[C@H](O[C@@H]3O[C@H](CO)[C@@H](O)[C@H](O)[C@H]3O)[C@@H](C)O2)[C@@H](C)O1", "note": "[Deslanoside]", "values": [{"measurement": "229E Inhibition rate", "setting": "24 h, 10 µM; inhibitor", "value": 55.1}]}, {"smiles": "CO[C@@H]1C[C@H](O[C@H]2CC[C@@]3(C)[C@H](CC[C@@]45O[C@@]46CC[C@H](C4=CC(=O)OC4)[C@@]6(C)CC[C@H]35)C2)O[C@H](C)[C@@H]1O", "note": "[Adynerin]", "values": [{"measurement": "229E Inhibition rate", "setting": "24 h, 10 µM; inhibitor", "value": 9.5, "unit": "%"}]}, {"smiles": "CC(C)=CCCC1=CC(=O)c2c(O)ccc(O)c2C1=O", "note": "[Deoxyshikonin]", "values": [{"measurement": "229E Inhibition rate", "setting": "24 h, 10 µM; inhibitor", "value": 9.8, "unit": "%"}]}, {"smiles": "CC1(C)[C@H]2O[C@H]2[C@H]2[C@](C)(O)[C@@H]3CC[C@@H]4[C@@H](O)[C@@]3(C[C@@H](O)[C@@]21O)C[C@@]4(C)O", "note": "[Rhodojaponin III]", "values": [{"measurement": "229E Inhibition rate", "setting": "24 h, 10 µM; inhibitor", "value": 46.8, "unit": "%"}]}, {"smiles": "CC(C)[C@@H]1NC(=O)[C@H](C)OC(=O)[C@@H](C(C)C)NC(=O)[C@@H](C(C)C)OC(=O)[C@H](C(C)C)NC(=O)[C@H](C)OC(=O)[C@@H](C(C)C)NC(=O)[C@@H](C(C)C)OC(=O)[C@H](C(C)C)NC(=O)[C@H](C)OC(=O)[C@@H](C(C)C)NC(=O)[C@@H](C(C)C)OC1=O", "note": "[Valinomycin]", "values": [{"measurement": "229E Inhibition rate", "setting": "24 h, 10 µM; inhibitor", "value": 90.8, "unit": "%"}]}, {"smiles": "COC1=CC(=O)O[C@@H](/C=C/c2ccccc2)C1", "note": "[(+)-Kavain]", "values": [{"measurement": "229E Inhibition rate", "setting": "24 h, 10 µM, inhibitor", "value": 9.8, "unit": "%"}]}, {"smiles": "COC(=O)[C@]12OC[C@]34[C@H]([C@@H](O)[C@@H]1O)[C@@]1(C)CC(=O)C(O)=C(C)[C@@H]1C[C@H]3OC(=O)[C@H](OC(=O)/C=C(\\C)C(C)(C)OC(C)=O)[C@@H]24", "note": "[Bruceantinol]", "values": [{"measurement": "229E Inhibition rate", "setting": "24 h, 10 µM; inhibitor", "value": 0, "unit": "%"}]}]}
